Measurements reported in PubChem BioAssay AID1159580 (chemical genetic matrix, 2015).
Values joined by “and” are separate entries in the source; they are usually repeats but may differ in a detail not shown here. Identical values can stand only once. In all, about 5,500 compounds went through this assay and about 2,000 (36%) were called active. Roughly 18% stayed inconclusive and do not appear here. Rule as the data show it: active = normalized growth mostly below about 0.91 (no sharp cut-off); inconclusive = no clear call, values can overlap the other calls; inactive = mostly above about 0.92. Some of the results follow.

Experiment: chemical genetic growth profiling, strain panel (AID 1159580);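 also: tested at 20 µM; growth read once vehicle control cultures reached saturation at 30 °C; 1 = growth at the plate median or of vehicle wells; lower values mean less growth of the strain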
Details: growth OD

Measured: normalized growth

CC(CCc1ccccc1)NCC(O)c1ccc(O)c(C(N)=O)c1 (stereo not given)
inactive: S. cerevisiae deletion strains, locus YJR075W, strain HOC1, hits give low values 1 | S. cerevisiae deletion strains, locus YKL009W, strain mrt4, hits give low values 1.01 | S. cerevisiae deletion strains, locus YKL068W, hits give low values 1.01 | S. cerevisiae deletion strains, locus YKL085W, strain MDH1 (second series), hits give low values 1.01 | S. cerevisiae deletion strains, locus YKL085W, strain MDH1, hits give low values 1.01 | S. cerevisiae deletion strains, locus YKL160W, strain elf1, hits give low values 1 | S. cerevisiae deletion strains, locus YKL190W, strain CNB1, hits give low values 1 | S. cerevisiae deletion strains, locus YKR001C, strain vps1, hits give low values 1.03 | S. cerevisiae deletion strains, locus YKR026C, strain gcn3, hits give low values 1.01 | S. cerevisiae deletion strains, locus YKR091W, strain srl3, hits give low values 0.997 | S. cerevisiae deletion strains, locus YLL001W, strain dnm1, hits give low values 1 | S. cerevisiae deletion strains, locus YLL026W, hits give low values 1 | S. cerevisiae deletion strains, locus YLL041C, strain sdh2, hits give low values 1 | S. cerevisiae deletion strains, locus YLR027C, strain aat2, hits give low values 0.992 | S. cerevisiae deletion strains, locus YLR039C, strain RIC1, hits give low values 1.05 | S. cerevisiae deletion strains, locus YLR058C, strain SHM2, hits give low values 1 | S. cerevisiae deletion strains, locus YLR102C, strain apc9, hits give low values 1.01 | S. cerevisiae deletion strains, locus YLR113W, strain HOG1, hits give low values 1.08 | S. cerevisiae deletion strains, locus YLR221C, strain rsa3, hits give low values 1.01 | S. cerevisiae deletion strains, locus YLR258W, strain gsy2, hits give low values 1.01 | S. cerevisiae deletion strains, locus YLR262C, strain YPT6 (second series), hits give low values 1.02 | S. cerevisiae deletion strains, locus YLR262C, strain YPT6, hits give low values 1.04 | S. cerevisiae deletion strains, locus YLR268W, strain sec22, hits give low values 1.02 | S. cerevisiae deletion strains, locus YLR320W, strain mms22, hits give low values 1.02 | S. cerevisiae deletion strains, locus YLR330W, strain CHS5, hits give low values 1.01 | S. cerevisiae deletion strains, locus YLR342W, strain FKS1 (second series), hits give low values 1.08 | S. cerevisiae deletion strains, locus YLR342W, strain FKS1, hits give low values 1.01 | S. cerevisiae deletion strains, locus YLR357W, strain rsc2, hits give low values 0.96 | S. cerevisiae deletion strains, locus YLR370C, strain arc18, hits give low values 1 | S. cerevisiae deletion strains, locus YLR371W, strain rom2, hits give low values 1.02 | S. cerevisiae deletion strains, locus YLR384C, strain iki3, hits give low values 1.02 | S. cerevisiae deletion strains, locus YLR418C, strain cdc73, hits give low values 1.06 | S. cerevisiae deletion strains, locus YML016C, strain PPZ1, hits give low values 1.01 | S. cerevisiae deletion strains, locus YML032C, strain rad52, hits give low values 0.996 | S. cerevisiae deletion strains, locus YML120C, strain ndi1, hits give low values 1.01 | S. cerevisiae deletion strains, locus YML124C, strain tub3, hits give low values 1.01 | S. cerevisiae deletion strains, locus YMR058W, strain fet3, hits give low values 1 | S. cerevisiae deletion strains, locus YMR078C, strain ctf18, hits give low values 1.01 | S. cerevisiae deletion strains, locus YMR125W, strain sto1, hits give low values 0.997 | S. cerevisiae deletion strains, locus YMR129W, hits give low values 1.01 | S. cerevisiae deletion strains, locus YMR205C, strain PFK2, hits give low values 1.01 | S. cerevisiae deletion strains, locus YMR223W, strain ubp8, hits give low values 1.04 | S. cerevisiae deletion strains, locus YMR231W, strain pep5, hits give low values 1.01 | S. cerevisiae deletion strains, locus YMR263W, strain SAP30, hits give low values 0.988 | S. cerevisiae deletion strains, locus YMR307W, strain GAS1, hits give low values 1.04 | S. cerevisiae deletion strains, locus YNL067W, strain RPL9B, hits give low values 0.988 | S. cerevisiae deletion strains, locus YNL071W, strain lat1, hits give low values 1 | S. cerevisiae deletion strains, locus YNL153C, strain GIM3, hits give low values 0.979 and 1.02 | S. cerevisiae deletion strains, locus YNL175C, strain NOP13, hits give low values 1.01 | S. cerevisiae deletion strains, locus YNL183C, strain NPR1, hits give low values 0.986 | S. cerevisiae deletion strains, locus YNL197C, strain WHI3, hits give low values 0.999 | S. cerevisiae deletion strains, locus YNL209W, strain ssb2, hits give low values 1.01 | S. cerevisiae deletion strains, locus YNL224C, strain SQS1, hits give low values 1.01 | S. cerevisiae deletion strains, locus YNL233W, strain BNI4, hits give low values 0.994 | S. cerevisiae deletion strains, locus YNL248C, strain rpa49, hits give low values 0.998 | S. cerevisiae deletion strains, locus YNL250W, strain rad50, hits give low values 1.03 | S. cerevisiae deletion strains, locus YNL271C, strain bni1, hits give low values 1.01 | S. cerevisiae deletion strains, locus YNL298W, strain CLA4, hits give low values 1.02 | S. cerevisiae deletion strains, locus YNL307C, strain MCK1, hits give low values 1.03 | S. cerevisiae deletion strains, locus YNL322C, strain KRE1 (second series), hits give low values 0.993 | S. cerevisiae deletion strains, locus YNL322C, strain KRE1, hits give low values 0.998 | S. cerevisiae deletion strains, locus YNR049C, strain mso1, hits give low values 0.999 | S. cerevisiae deletion strains, locus YNR052C, strain pop2, hits give low values 1.02 | S. cerevisiae deletion strains, locus YOL006C, strain TOP1, hits give low values 0.976 | S. cerevisiae deletion strains, locus YOL012C, strain htz1 0.754 | S. cerevisiae deletion strains, locus YOL147C, strain pex11, hits give low values 1.01 | S. cerevisiae deletion strains, locus YOR001W, strain rrp6, hits give low values 1.02 | S. cerevisiae deletion strains, locus YOR061W, strain CKA2, hits give low values 1.01 | S. cerevisiae deletion strains, locus YOR069W, strain VPS5, hits give low values 1 | S. cerevisiae deletion strains, locus YOR070C, strain gyp1, hits give low values 0.996 | S. cerevisiae deletion strains, locus YOR080W, strain dia2, hits give low values 0.999 | S. cerevisiae deletion strains, locus YOR083W, strain WHI5 (second series), hits give low values 1.02 | S. cerevisiae deletion strains, locus YOR083W, strain WHI5, hits give low values 1.01 | S. cerevisiae deletion strains, locus YOR106W, strain vam3, hits give low values 1.02 | S. cerevisiae deletion strains, locus YOR136W, strain idh2, hits give low values 1 | S. cerevisiae deletion strains, locus YOR144C, strain elg1, hits give low values 1.01 | S. cerevisiae deletion strains, locus YOR184W, strain ser1, hits give low values 1.01 | S. cerevisiae deletion strains, locus YOR231W, strain MKK1, hits give low values 1.07 | S. cerevisiae deletion strains, locus YOR265W, strain rbl2, hits give low values 0.992 | S. cerevisiae deletion strains, locus YOR270C, strain vph1, hits give low values 1.04 | S. cerevisiae deletion strains, locus YOR290C, strain snf2, hits give low values 1.03 | S. cerevisiae deletion strains, locus YOR316C, strain cot1, hits give low values 1.02 | S. cerevisiae deletion strains, locus YPL051W, strain arl3, hits give low values 1 | S. cerevisiae deletion strains, locus YPL055C, strain LGE1, hits give low values 0.945 and 0.997 | S. cerevisiae deletion strains, locus YPL078C, strain atp4, hits give low values 1 | S. cerevisiae deletion strains, locus YPL106C, strain sse1, hits give low values 1.01 | S. cerevisiae deletion strains, locus YPL240C, strain hsp82, hits give low values 1.01 | S. cerevisiae deletion strains, locus YPL241C, strain CIN2, hits give low values 1 | S. cerevisiae deletion strains, locus YPL256C, strain CLN2, hits give low values 1.04 | S. cerevisiae deletion strains, locus YPR119W, strain clb2, hits give low values 1.02 | S. cerevisiae deletion strains, locus YPR141C, strain kar3, hits give low values 1.01 | S. cerevisiae deletion strains, locus YPR163C, strain tif3, hits give low values 1.03 | S. cerevisiae deletion strains, locus YPR167C, strain met16, hits give low values 1.01 | S. cerevisiae deletion strains, strain wtn01, hits give low values 1.03 | S. cerevisiae strains, strain wild type, hits give low values 1
